From PubChem BioAssay
Rows were chosen to be rich in hits. Some 11% of all compounds tested hit in one or more screens of this group.
RORgamma inh – inhibitors of mouse ROR gamma transcriptional activity. P51450. Drosophila S2 Gal4-RORgamma UAS-luciferase reporter, 20 h. Potency, µM (titrated, usually from 53.6 µM), usual class: inhibitors. 310,000 tested, 5.4% active. AID 2551; note: nearly all actives have a fitted effect of over 60% in size
Target sequence (P51450 whole entry, looked up, the tested form may be a part): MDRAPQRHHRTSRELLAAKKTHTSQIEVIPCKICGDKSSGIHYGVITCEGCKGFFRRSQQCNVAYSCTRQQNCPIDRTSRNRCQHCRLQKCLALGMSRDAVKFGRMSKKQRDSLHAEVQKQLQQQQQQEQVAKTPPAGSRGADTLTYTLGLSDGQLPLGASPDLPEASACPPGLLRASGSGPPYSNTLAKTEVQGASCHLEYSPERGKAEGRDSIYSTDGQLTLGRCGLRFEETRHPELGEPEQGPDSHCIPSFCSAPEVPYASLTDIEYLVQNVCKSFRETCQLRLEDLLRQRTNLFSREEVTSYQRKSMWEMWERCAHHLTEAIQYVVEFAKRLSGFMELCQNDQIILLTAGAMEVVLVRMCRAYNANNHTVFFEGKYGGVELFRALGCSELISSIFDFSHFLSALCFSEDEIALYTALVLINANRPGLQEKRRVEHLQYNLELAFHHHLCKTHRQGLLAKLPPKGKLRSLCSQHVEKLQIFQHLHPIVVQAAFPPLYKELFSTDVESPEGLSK
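Luminescence from a UAS-regulated Photinus luciferase reporter in stably transfected Drosophila Schneider cells is measured; decreased signal marks ROR gamma inhibition. Fusion expression is induced by 700 uM copper sulfate for 20 hr.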
SW480 rerep – inducers of DNA re-replication in SW480 colon cancer cells | SW480 DNA re-replication, Hoechst DNA content imaging, 48 h | Potency, µM (doses to about 46.1 µM), hits mostly activators | 340,000 tested, 1.8% active | AID 624297; note: nearly all actives have a fitted effect of over 55% in size
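DNA re-replication was detected as more nuclei of elevated Hoechst intensity after 48 hr exposure to compound (23 nL pinned per well of 250 cells).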
VP16 counter – Gal4-VP16 reporter inhibition counter-screen; Potency, µM (doses to about 53.6 µM), usual class: inhibitors; 310,000 tested, 3.5% active; Drosophila S2 Gal4-VP16 UAS-luciferase, luminescence, 20 h;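 note: Gal4-VP16 expression switched on by copper sulfate through the metallothionein promoter; nearly all actives have a fitted effect of over 50% in size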
IL-1B inflam inh – inflammasome signaling inhibition, IL-1 beta readout. THP-1 LPS/ATP IL-1B secretion, AlphaLISA, 16 h; active compounds read low. activity change, % at 57.5 µM. 360,000 tested, 4.7% active; in the data active = activity change below about -50%; inconclusive = mostly about -30% to -49%
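Secreted IL-1B measured by AlphaLISA bead assay after 16 h compound exposure of THP-1 cells; compounds (final up to 57.5 uM) added 1 h before LPS (250 ng/mL) and ATP (1.25 mM) stimulation; lower signal means less secretion.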
MCF10A rerep – DNA re-replication induction in MCF 10a cells; AID 624296; Potency, µM (titrated, usually from 46.1 µM), hits mostly activators; 350,000 tested, 2.9% active; MCF 10A DNA re-replication, Hoechst nuclear intensity, 48 h; note: nearly all actives have a fitted effect of over 50% in size
Large screens that a line does not name were inactive. Unless noted, calls come from the whole dose curve; as a rule, active = well fitted curve in the direction sought with a large enough effect; inconclusive = small, poorly fitted or top-dose-only effect, or another doubt; inactive = no such curve, though single readings can be large; an effect the other way counts as inactive or inconclusive.

Cc1csc(NC(=O)c2cc3c(s2)CCC3)n1	RORgamma inh 2µM, SW480 rerep inconclusive, VP16 counter 8.9µM, MCF10A rerep inconclusive
Cc1cccc(COc2ccccc2C(=O)OCC(=O)N(C)c2c(N)n(Cc3ccccc3)c(=O)[nH]c2=O)c1	none
C=CC(=O)Nc1ccc(Nc2nc(NC3CCC(N(C)C)CC3)nc3c2ncn3C(C)C)cc1 (stereo unspecified)	IL-1B inflam inh -108.8, MCF10A rerep inconclusive (no result: RORgamma inh, VP16 counter)
c1ccc(C2(CN3CCNC[C@H]3Cc3cccc4ccccc34)CC2)cc1	SW480 rerep inconclusive, IL-1B inflam inh -68, MCF10A rerep inconclusive (no result: RORgamma inh, VP16 counter)
Cc1cc(C(=O)OCC(=O)NCc2ccco2)c(C)n1-c1ccc(F)cc1	SW480 rerep 3.7µM, MCF10A rerep 2.1µM
Cc1ncsc1CCOC(=O)c1ccc([N+](=O)[O-])cc1	none
COc1ccc(OCC2CN3C(CCC(C)C3c3ccc(Br)cc3)C(=O)O2)cc1 (stereo unspecified)	none (no result: SW480 rerep, IL-1B inflam inh, MCF10A rerep)
COc1ccc(CNc2nc(-c3cccc(NS(C)(=O)=O)c3)nc3ccccc23)c(OC)c1	none (no result: SW480 rerep, IL-1B inflam inh, MCF10A rerep)
CC(C)Cn1c(O)c(/C=C2\C=NN=C2c2ccccc2)sc1=S	RORgamma inh inconclusive, SW480 rerep inconclusive, VP16 counter inconclusive, IL-1B inflam inh -89, MCF10A rerep 23µM
CCOc1cc(Cl)c(S(=O)(=O)NCc2ccccn2)cc1Cl	RORgamma inh 12.6µM, VP16 counter 20µM
O=C1CCC(C(=O)Nc2cc(C(F)(F)F)ccc2-n2cncn2)=NN1	none
Nc1nc(Nc2ccccc2)nc(N2CCOCC2)c1[N+](=O)[O-]	RORgamma inh inconclusive, SW480 rerep inconclusive
N/C(Cc1ccc([N+](=O)[O-])cc1)=N\OC(=O)C(c1ccccc1)c1ccccc1	RORgamma inh inconclusive, VP16 counter 10µM, IL-1B inflam inh inconclusive
CCc1ccc2nc(SCC(=O)Nc3ccccc3N3CCOCC3)c(C#N)cc2c1	SW480 rerep 3.7µM, MCF10A rerep 3.7µM
Cc1cc(C)c(C)c(C(=O)COC(=O)CNC(=O)CNC(=O)c2ccco2)c1C	none
CCN(CC(=O)Nc1ccccc1OC)C(=O)c1ccc2[nH]c3c(c2c1)CC(C)CC3 (stereo unspecified)	MCF10A rerep 18µM (no result: RORgamma inh, VP16 counter)
C=Cc1cc2c(cc1O)CCC1C2CCC2(C)C(O)CCC12 (stereo unspecified)	SW480 rerep inconclusive, IL-1B inflam inh inconclusive, MCF10A rerep 10.3µM (no result: RORgamma inh, VP16 counter)
CNC[C@H](CC1CCCCC1)NC[C@H](Cc1ccccc1)NCCC12CC3CC(CC(C3)C1)C2	RORgamma inh 20µM, VP16 counter inconclusive, IL-1B inflam inh -100, MCF10A rerep inconclusive
CCN(C[C@H]1N[C@@](C)(C(=O)OC)[C@H]2C(=O)N(Cc3ccccc3)C(=O)[C@@H]12)C(=O)C1CCCCC1	SW480 rerep 1.5µM (no result: RORgamma inh, VP16 counter)
O=C1OC(O)C(C(Cl)Cl)=C1Cl (stereo unspecified)	RORgamma inh 2.2µM, VP16 counter 2.8µM (no result: SW480 rerep, IL-1B inflam inh, MCF10A rerep)
N=NC(=O)c1ccccc1Nc1c(O)[nH]c2ccccc12	none (no result: RORgamma inh, VP16 counter)
CC(=O)Nc1cccc(NC(=O)c2ccc3[nH]c(C)c(C)c3c2)c1	none
CC(C)Cc1nc(N2CCN(C(=O)c3ccco3)CC2)c(C#N)c2c1CCCC2	MCF10A rerep 23µM
O=C(Nc1ccc(Cl)cn1)Nc1ccccc1F	none
COc1cc(C)ccc1S(=O)(=O)NC(=O)C1(C)CCN1C(=O)Cc1ccc(C(C)(C)C)cc1 (stereo unspecified)	none (no result: RORgamma inh, SW480 rerep, VP16 counter, MCF10A rerep)
COc1ccc(CCN(C)C(=O)c2cc(-c3ccccc3)nc3ccc(C)cc23)cc1OC	none
COc1ccc(C2CC(=O)c3cnn(-c4nc(C)cc(C)n4)c3C2)cc1 (stereo unspecified)	RORgamma inh inconclusive, SW480 rerep inconclusive, MCF10A rerep 0.82µM
Cc1nc2sccn2c(=O)c1S(=O)(=O)Nc1ccc(N2CCN(S(C)(=O)=O)CC2)cc1	none
N/C(=N\OC(=O)COc1ccc2ccccc2c1)c1ccccn1	RORgamma inh inconclusive, IL-1B inflam inh -57.6
C=CCNC(=S)Nc1ccc(Br)cc1F	RORgamma inh 16µM, VP16 counter inconclusive
CC(C)NC(=S)N1CCN(Cc2ccc3c(c2)OCO3)CC1	none
O=C(Nc1nc2ccccc2[nH]1)C1CC1	RORgamma inh inconclusive, SW480 rerep 21µM, VP16 counter inconclusive, MCF10A rerep 18µM
CCCCC(O)(c1ccc(F)cc1)C(CN1CCOCC1)c1ccc(Cl)cc1 (stereo unspecified)	RORgamma inh inconclusive, SW480 rerep inconclusive, IL-1B inflam inh inconclusive, MCF10A rerep 7.31µM
CCOC(=O)c1ccc(NC(=S)N(CCCN2CCCC(C)C2)Cc2cccs2)cc1 (stereo unspecified)	RORgamma inh inconclusive, SW480 rerep inconclusive, IL-1B inflam inh -80.6, MCF10A rerep inconclusive
S=C1NCN(CCc2ccccc2)CN1Cc1ccccc1	none
CCCCCC/C=C1\CC(C(=O)OCC)Oc2ccccc21 (stereo unspecified) (tested in a mixture with another compound)	none (no result: SW480 rerep, IL-1B inflam inh, MCF10A rerep)
CC1(C(=O)NS(=O)(=O)c2ccc3c(c2)CCO3)CCN1C(=O)Cc1ccc(-c2ccccc2)cc1 (stereo unspecified)	none (no result: RORgamma inh, SW480 rerep, VP16 counter, MCF10A rerep)
COc1ccc(NC(=O)C(c2ccncc2)n2c(=O)c(-c3ccccc3)nc3ccccc32)cc1 (stereo unspecified)	IL-1B inflam inh -56 (no result: RORgamma inh, SW480 rerep, VP16 counter, MCF10A rerep)
CCCC(Oc1ccc(Br)cc1)c1nc2c3cc(OC)c(OC)cc3nc(=S)n2[nH]1 (stereo unspecified)	RORgamma inh 1.3µM, VP16 counter 3.5µM, MCF10A rerep inconclusive
COC(=O)N/N=C/c1cn(Cc2ccccc2Cl)c2ccccc12	none
O=C(CCCCCn1c(=S)[nH]c2cc3c(cc2c1=O)OCO3)N1CCN(C2CCCCC2)CC1	RORgamma inh inconclusive, SW480 rerep inconclusive, VP16 counter inconclusive, IL-1B inflam inh -74, MCF10A rerep inconclusive
CCC(C)N(CC(=O)Nc1cccc(C)c1C)C(=O)CCl (stereo unspecified)	SW480 rerep inconclusive, IL-1B inflam inh -110, MCF10A rerep inconclusive
CC(C)(C)N(Cc1ccccc1)C(=O)COC(=O)C1CCN(c2ccc(C(F)(F)F)cn2)CC1	none (no result: RORgamma inh, VP16 counter)
COc1ccc(N2CCN(C(=O)CCCn3c(=S)[nH]c4cc5c(cc4c3=O)OCO5)CC2)cc1	RORgamma inh 7.1µM, SW480 rerep inconclusive, VP16 counter inconclusive
CC(C)(O)C#Cc1ccc(C(=O)N2CCN(c3ccc([N+](=O)[O-])cc3)CC2)cc1	none
CC12CC3CC(C)(C1)CC(C(=O)NC(=S)N1CCOCC1)(C3)C2	RORgamma inh 1.1µM, VP16 counter 2.8µM
CC12CCC(O)CC1=CCC1C2CCC2(C)c3[nH]ncc3CC12 (stereo unspecified)	SW480 rerep inconclusive, MCF10A rerep 15µM (no result: RORgamma inh, VP16 counter)
COc1ccc(-c2cc(C3CCN(c4cc(Cl)nc(N)n4)CC3)[nH]n2)cc1	RORgamma inh inconclusive, IL-1B inflam inh inconclusive, MCF10A rerep inconclusive
COc1ccc(Nc2cc(C(=O)NCc3ccco3)c3ccccc3n2)cc1	none (no result: SW480 rerep, IL-1B inflam inh, MCF10A rerep)
CCCn1cc(CN2CCC(n3nccc3NC(=O)c3ccccc3)CC2)c(C)n1	none
Clc1cccc(Cl)c1C1Nc2cccc3cccc(c23)N1	RORgamma inh 0.708µM, SW480 rerep inconclusive, VP16 counter 3.98µM, MCF10A rerep 18.4µM
CN(Cc1ccccc1F)Cc1cc(=O)oc2cc(O)c(Cl)cc12	SW480 rerep inconclusive, MCF10A rerep 5.8µM
Cc1cccc(NC(=O)c2nc[nH]c2C(=O)N[C@@H](C)c2ccccc2)c1	IL-1B inflam inh inconclusive, MCF10A rerep inconclusive (no result: RORgamma inh, VP16 counter)
S=C(NCCc1ccccc1)N/N=C/c1c(Cl)cccc1Cl	RORgamma inh 10µM, VP16 counter 8.91µM, MCF10A rerep inconclusive
O=C(c1ccc(N2CCCCC2)c([N+](=O)[O-])c1)N1CCOCC1	none
